“And” between values parts separate entries of the source, which are not always exact repeats. Identical values can stand only once. Inconclusive results are not listed. The source made the active and inactive calls. Unless noted, the call rests on the fitted dose curve; in most records, active means well fitted curve in the direction sought with a large enough effect in the repeat runs; inconclusive means weak or mixed curves; inactive means no such curve, though single readings can be large; an effect the other way counts as inactive or inconclusive.
What was measured:
[1] = qHTS assay to identify small molecule antagonists of the constitutive androstane receptor (CAR) signaling pathway - cell viability counter screen (AID 1224837); further: nearly all actives have a fitted effect of over 45% in size
Outline: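 HepG2 cells stably expressing hCAR and a CYP2B6-2.2kb reporter were plated and pre-incubated 4 hr at 37 C/5% CO2, then given compounds at 15 concentrations plus 50 nM CITCO (final). After 23 hr, viability was read by CellTiter-Fluor fluorescence.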

[2] = qHTS assay to identify small molecule antagonists of the estrogen related receptor signaling pathway with the pleiotropic PPARgamma coactivator (PGC) from Tox21 10K library - cell viability counter screen (AID 1224840; active means well fitted cell-killing curve with a large enough effect in the repeat runs, not every such curve was filed as active; further: nearly all actives have a fitted effect of over 40% in size)
Outline: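 PGC/ERR cells were seeded at 2,000 cells/well and left 6 hours at 37 C/5% CO2 before pin-tool addition of compounds in DMSO. After 17.5 hours at 37 C, CellTiter-Fluor was added and fluorescence read 30 minutes later.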

[3] = qHTS assay to identify small molecule antagonists of the estrogen related receptor signaling pathway with the pleiotropic PPARgamma coactivator (PGC) from Tox21 10K library (AID 1224841; call rule not given here; further: actives are mostly falling curves and most rising ones were filed inactive; nearly all actives have a fitted effect of over 50% in size)
Outline: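 PGC/ERR reporter cells were seeded at 2,000 cells/well and held 6 hours at 37 C/5% CO2 before pin-tool addition of compounds in DMSO. After 18 hours at 37 C, One-Glo was added and luminescence read after 30 minutes at room temperature.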

[4] = molecular target: Thyrotropin receptor (Homo sapiens) (UniProt P16473); assay: qHTS assay to identify small molecule agonists of the thyroid stimulating hormone receptor (TSHR) signaling pathway (AID 1224843; calls by dose curve; further: nearly all actives have a fitted effect of over 45% in size)
Sequence of Thyrotropin receptor (Homo sapiens) (P16473 whole entry, looked up): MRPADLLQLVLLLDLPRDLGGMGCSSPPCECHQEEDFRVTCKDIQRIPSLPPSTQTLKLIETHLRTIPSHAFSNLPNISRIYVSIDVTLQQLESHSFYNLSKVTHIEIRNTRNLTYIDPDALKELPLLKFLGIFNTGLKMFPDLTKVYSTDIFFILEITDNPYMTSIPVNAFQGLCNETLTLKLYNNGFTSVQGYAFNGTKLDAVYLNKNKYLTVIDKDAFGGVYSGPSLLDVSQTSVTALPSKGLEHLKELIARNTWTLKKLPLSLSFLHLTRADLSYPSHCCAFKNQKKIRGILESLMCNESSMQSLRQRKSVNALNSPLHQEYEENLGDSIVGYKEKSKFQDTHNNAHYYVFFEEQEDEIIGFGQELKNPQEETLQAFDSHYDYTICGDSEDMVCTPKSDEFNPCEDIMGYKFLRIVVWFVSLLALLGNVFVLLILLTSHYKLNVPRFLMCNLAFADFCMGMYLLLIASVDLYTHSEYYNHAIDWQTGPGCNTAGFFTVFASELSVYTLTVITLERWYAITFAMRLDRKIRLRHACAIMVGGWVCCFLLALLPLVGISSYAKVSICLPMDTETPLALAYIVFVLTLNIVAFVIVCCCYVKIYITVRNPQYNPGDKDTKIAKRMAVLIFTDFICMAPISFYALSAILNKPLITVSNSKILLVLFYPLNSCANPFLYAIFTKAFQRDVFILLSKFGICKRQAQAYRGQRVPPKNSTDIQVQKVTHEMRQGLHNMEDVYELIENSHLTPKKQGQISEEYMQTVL
Outline: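 HEK293 cells stably bearing the thyrotropin receptor were plated at 800 cells/well and challenged with compound (30 min, RT). Accumulated cAMP was quantified via cAMP-d2 competing for cryptate-tagged antibody.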

[5] = qHTS assay to identify small molecule agonists of the hypoxia (HIF-1) signaling pathway - cell viability counter screen (AID 1224844; calls by dose curve; further: nearly all actives have a fitted effect of over 50% in size)
Outline: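 HRE-bla ME-180 cells in medium with 0.5% dialyzed FBS were preincubated 5 hrs at 37C, exposed to compounds for 17 hrs, then viability was read as CellTiter-Glo luminescence after 30 min at room temperature, in the reporter wells.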

[6] = qHTS assay to identify small molecule agonists of the hypoxia (HIF-1) signaling pathway (AID 1224846; active means well fitted activation curve with a large enough effect in the signal ratio in the repeat runs, not every such curve was filed as active; the % refers to the signal ratio)
Outline: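 HRE-bla ME-180 cells (beta-lactamase reporter under hypoxia response element) were plated at 2,000 cells/well in medium with 0.5% dialyzed FBS, rested 5 hrs, then given compounds in DMSO for 17 hrs at 37C, 5% CO2. Reporter induction was read with CCF4-AM FRET substrate.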

[7] = qHTS assay to identify small molecule antagonists of the estrogen related receptor (ERR) signaling pathway from Tox21 library (AID 1224848); further: nearly all actives have a fitted effect of over 50% in size
Outline: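 Reading was by luminescence 30 min after ONE-Glo addition. Before that, ERR cells at 2,000 per well had rested 6 h at 37 C/5% CO2 and then received pin-tooled compounds in DMSO for 18 h at 37 C.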

[8] = qHTS assay to identify small molecule agonists of the estrogen related receptor (ERR) signaling pathway from Tox21 library (AID 1224849; calls by dose curve; further: nearly all actives have a fitted effect of over 15% in size); details: ERR reporter cell line, ONE-Glo luciferase, 18 h; at 92.4 µM (top of the series)
Outline: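 ERR reporter cell line (NTP) seeded, rested 6 h at 37 C/5% CO2, then pinned with Tox21 compounds in DMSO. After 18 h at 37 C, ONE-Glo luciferase luminescence was read following 30 min at room temperature.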

[9] = qHTS RealTime-Glo MT Cell Viability Assay in HepG2 cells - 24 hour (AID 1224867); further: nearly all actives have a fitted effect of over 50% in size
Outline: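 Viability was tracked continuously by NanoLuc luminescence from prosubstrate reduced by living HepG2 cells, at successive time points over 40 h of compound exposure. Cells with reagent were preincubated 5 h at 37 °C before compound addition.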

[10] = qHTS RealTime-Glo MT Cell Viability Assay in HEK293 cells - 32 hour (AID 1224868)
Outline: (§1)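 Viability tracked continuously by luminescence as live cells reduce a prosubstrate for NanoLuc; HEK293 cells preincubated 5 h, compound-treated at 37 C, and read at 0, 8, 16, 24, 32 and 40 h.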

[11] = A CellTox Green Cytotoxicity Assay to monitor cytotoxicity in HEK293 cells - 0 hour (AID 1224869); further: nearly all actives have a fitted effect of over 50% in size
Outline: (§2)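 HEK293 cells premixed with CellTox Green dye were seeded at 600 cells/well and left 5 h at 37 C/5% CO2 before pin transfer of 23 nL compound in DMSO. Fluorescence from dye bound to dead-cell DNA was read during 40 h treatment.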

[12] = qHTS RealTime-Glo MT Cell Viability Assay in HepG2 cells - 40 hour (AID 1224870); further: nearly all actives have a fitted effect of over 50% in size
Outline: (§3)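 Real-time viability: cells seeded at 600 per well together with NanoLuc and cell-permeant prosubstrate, compounds added after 5 h incubation. Luminescence tracked at 0, 8, 16, 24, 32 and 40 h of exposure.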

[13] = A CellTox Green Cytotoxicity Assay to monitor cytotoxicity in HEK293 cells - 40 hour (AID 1224871); further: nearly all actives have a fitted effect of over 45% in size
Outline: as §2

[14] = qHTS RealTime-Glo MT Cell Viability Assay in HEK293 cells - 16 hour (AID 1224872)
Outline: as §1

[15] = qHTS RealTime-Glo MT Cell Viability Assay in HepG2 cells - 8 hour (AID 1224873); further: nearly all actives have a fitted effect of over 55% in size
Outline: as §3

[16] = molecular target: Nuclear receptor subfamily 1 group I member 3 (Homo sapiens) (UniProt Q14994); assay: qHTS assay to identify small molecule antagonists of the constitutive androstane receptor (CAR) signaling pathway (AID 1224838); further: nearly all actives have a fitted effect of over 40% in size
Sequence of Nuclear receptor subfamily 1 group I member 3 (Homo sapiens) (Q14994 whole entry, looked up): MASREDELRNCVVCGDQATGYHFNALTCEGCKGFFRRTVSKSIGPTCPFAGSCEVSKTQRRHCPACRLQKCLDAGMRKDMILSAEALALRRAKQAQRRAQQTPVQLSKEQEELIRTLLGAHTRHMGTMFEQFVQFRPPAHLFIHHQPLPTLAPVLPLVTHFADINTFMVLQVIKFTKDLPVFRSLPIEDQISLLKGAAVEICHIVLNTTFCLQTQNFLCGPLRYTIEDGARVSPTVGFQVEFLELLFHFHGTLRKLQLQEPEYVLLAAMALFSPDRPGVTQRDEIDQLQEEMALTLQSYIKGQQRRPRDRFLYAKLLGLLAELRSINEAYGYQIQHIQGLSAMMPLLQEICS
Outline: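 HepG2 cells stably co-transfected with hCAR and a CYP2B6-2.2kb luciferase reporter were seeded 4 h before compound addition at 15 concentrations. Cells were stimulated with 50 nM CITCO (final) for 24 h at 37 C; luciferase luminescence was then read.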

[17] = molecular target: Nuclear receptor subfamily 1 group I member 3 (Homo sapiens) (UniProt Q14994); assay: qHTS assay to identify small molecule agonists of the constitutive androstane receptor (CAR) signaling pathway (AID 1224839);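 further: HepG2 cells stably carrying human CAR and a CYP2B6 luciferase reporter; nearly all actives have a fitted effect of over 15% in size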
Outline: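 Using human hepatoma HepG2 cells engineered with hCAR and a CYP2B6-2.2kb reporter, 15-concentration compound series were incubated 24 h alongside PK11195 at 0.75 uM final, with luminescence quantified afterwards.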

[18] = qHTS assay to identify small molecule agonists of H2AX (AID 1224845; active means well fitted activation curve with a large enough effect in the signal ratio in the repeat runs, not every such curve was filed as active; the % refers to the signal ratio)
Outline: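 Phospho-H2AX Ser139 measured by HTRF (ex 320 nm; em 665 and 620 nm) after 24 hr antibody incubation. Compounds, 15 concentrations, 0.76% DMSO, were applied to CHO-K1 cells for 3hr at 37C before lysis.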

[19] = qHTS assay to identify small molecule agonists of H2AX - cell viability counter screen (AID 1224847; calls by dose curve;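 further: wild-type CHO-K1 cells; top concentration of the series differs between compounds; nearly all actives have a fitted effect of over 30% in size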)
Outline: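 After overnight plating of 1000 CHO-K1 cells per well, a 15-concentration compound series was applied for 3 hr at 37C. Luminescence from CellTiter-Glo, read following 30 min at room temperature, reflected cell viability.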

[20] = qHTS assay to identify small molecule agonists of the estrogen related receptor signaling pathway with the pleiotropic PPARgamma coactivator (PGC) from Tox21 10K library (AID 1224842); further: nearly all actives have a fitted effect of over 15% in size
Outline: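 Luminescence from One-Glo (30 min, room temperature) measured after PGC/ERR cells had 18 h at 37 C with pinned compound (23 nL in DMSO). Cells had been seeded at 2,000 per well and pre-incubated 6 h.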
On the % scale 0 is the no-effect control and ±100 the full control effect.

Cc1cccc([N+](=O)[O-])c1
inactive: Potency [1] | Potency [2] | Potency [3] | Potency [4] | Potency [5] | outcome [6] | Potency [7] | activity change, positive = activation [8] 5.45% and 0.517% | outcome [9] | Potency [10] | Potency [11] | outcome [12] | Potency [13] | outcome [14] | outcome [15]

O=C(O)c1ccccn1
inactive: Potency [1] | Potency [16] | Potency [17] | Potency [2] | Potency [5] | Potency [18] | outcome [6] | Potency [19] | outcome [9] | Potency [10] | Potency [11] | outcome [12] | Potency [13] | outcome [14] | outcome [15]

Nc1ccc(Cc2ccc(N)cc2)cc1
inactive: Potency [1] | Potency [16] | Potency [2] | Potency [4] | Potency [5] | Potency [18] | outcome [6] | Potency [19] | outcome [9] | Potency [10] | Potency [11] | outcome [12] | Potency [13] | outcome [14] | outcome [15]

CCCCCCCCCl
inactive: Potency [1] | Potency [2] | Potency [5] | outcome [6] | outcome [9] | Potency [10] | Potency [11] | Potency [13] | outcome [14]

CC(C)OC(=O)Nc1cccc(Cl)c1
inactive: Potency [1] | Potency [2] | Potency [3] | outcome [20] | Potency [4] | Potency [5] | Potency [18] | outcome [6] | Potency [7] | outcome [9] | Potency [10] | Potency [11] | Potency [13] | outcome [14] | outcome [15]

Reference: PubChem BioAssay (Tox21)
